Bioassay records from PubChem BioAssay.
A selection: hits, their analogues and other compounds. The true share with any hit is near 7.2%.
3T3 cytotox – Cytotoxic Profiling in NIH 3T3 Cell Line of Diverse Libraries Using Quantitative High-Throughput Screening; NIH 3T3 viability, CellTiter-Glo ATP luminescence, 48-72 h; Potency, µM (doses to about 96.7 µM), inactives show at the highest dose activity change, negative = cytotoxicity, most hits filed as inhibitors; 4.3% of 94,000 active; AID 1345082, 2018; also: % is scaled to controls: 0 for no effect and ±100 for the full control effect; nearly all actives have a fitted effect of over 55% in size
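Cytotoxicity is measured as loss of cellular ATP: NIH 3T3 cells (400/well) are exposed to compound for 48 or 72 hr at 37 °C, then CellTiter-Glo luminescence is imaged after 10 min at room temperature.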
Luciferase inh – Firefly luciferase inhibition profiling of diverse chemical library using quantitative high-throughput screening. AID 1347043, 2019. purified P. pyralis luciferase, luminescence, biochemical. 2.5% of 76,000 active. Potency, µM (highest dose often 115 µM), hits mostly inhibitors. Luciferin 4-monooxygenase (Photinus pyralis), P08659; also: % is scaled to controls: 0 for no effect and ±100 for the full control effect; nearly all actives have a fitted effect of over 65% in size
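Cell-free enzyme assay, 10nM P. pyralis luciferase, luciferin and ATP each at 10uM. Inhibition profiled over a 6-point titration, read as luminescence.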
SNCA expr inh – Primary qHTS assay for inhibitors of alpha-synuclein gene (SNCA) expression; HEK-293 SNCA-luciferase knock-in, luminescence, 24 h; Potency, µM (doses to about 57.2 µM), inactives show top-dose activity change, negative = inhibition, usual class: inhibitors; 0.17% of 140,000 active;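 also: plate controls were DMSO cells for no effect and cell-free wells for full effect; nearly all actives have a fitted effect of over 45% in size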
HEK293 tox – Cytotoxic Profiling in HEK 293 Cell Line of Diverse Libraries Using Quantitative High-Throughput Screening; HEK 293 viability, ATP luminescence (CellTiter-Glo), 48-72 h; Potency, µM (top dose mostly 115 µM), inactives show top-dose activity change, negative = cytotoxicity, usual class: inhibitors; 6.6% of 94,000 active; also: % is scaled to controls: 0 for no effect and ±100 for the full control effect; nearly all actives have a fitted effect of over 60% in size
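Luminescence from cellular ATP, measured with CellTiter-Glo, indicates HEK 293 viability. Cells plated at 250 cells/well are treated with compound for 48 or 72 hr at 37 degree Celsius before reagent addition.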
HEK293 viab – GF-AFC viability counterscreen for inhibitors of alpha-synuclein gene (SNCA) expression. HEK-293-SNCA-luc viability, GF-AFC fluorescence, 24 h. Potency, µM (titrated, usually from 57.1 µM), for inactives: top-dose activity change, negative = cytotoxicity, usual class: cytotoxic. 0.12% of 150,000 active. AID 1671193, 2021;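 also: 0% = DMSO-treated cells and -100% = medium-only wells without cells; nearly all actives have a fitted effect of over 30% in size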
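Cytotoxicity counterscreen: after 24 h compound treatment of genome-edited SNCA-luciferase HEK-293 cells, live-cell protease substrate GF-AFC read by fluorescence after 30 min; activity scaled between DMSO (0%) and medium-only (-100%), curves Hill-fitted.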
hNpr1 antagonist – Natriuretic polypeptide receptor (hNpr1) antagonism - Primary qHTS; Potency, µM (doses to about 46.3 µM), without a hit: top-dose activity change, negative = inhibition, usual class: inhibitors; 1.6% of 76,000 active; HEK293 hNpr1 GloSensor cGMP, ANP-stimulated luminescence; calls by dose curve; also: % is scaled to controls: 0 for no effect and ±100 for the full control effect; nearly all actives have a fitted effect of over 60% in size
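HEK293 cells stably expressing human Npr1 and cGMP GloSensor pGS-40F, loaded 2 h with 2% GloSensor reagent, given compound 30 min at room temperature. Luminescence read before and 20 min after 0.1 nM hNppA.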
NPR1 antag cnf – Natriuretic polypeptide receptor (hNpr1) antagonism - Confirmation; HEK293 hNpr1 cGMP GloSensor luminescence, ANP-stimulated; AID 1347044, 2019; Potency, µM (series often up to 57.6 µM), without a hit: at the top dose activity change, negative = inhibition, usual class: inhibitors; shares compounds with hNpr1 antagonist; 76% of 1,400 active; calls by dose curve; also: nearly all actives have a fitted effect of over 70% in size
NPR2 antag – Natriuretic polypeptide receptor (hNpr2) antagonism - Subtype selectivity assay | shares compounds with hNpr1 antagonist | HEK293 hNpr2 GloSensor cGMP luminescence, CNP-stimulated | Potency, µM (doses to about 57.6 µM), without a hit: at the highest dose activity change, negative = inhibition, usual class: inhibitors | 67% of 1,400 active; calls by dose curve; also: nearly all actives have a fitted effect of over 70% in size
FLuc counter – Natriuretic polypeptide receptor (hNpr1) antagonism - Confirmation firefly luciferase (FLuc) inhibition counterscreen; shares compounds with hNpr1 antagonist; purified FLuc enzyme, luminescence, Km substrate; Potency, µM (doses to about 57.6 µM), without a hit: at the top dose activity change, negative = inhibition, hits mostly inhibitors; 0.7% of 1,400 active; AID 1347047, 2019; also: 0% is about no effect
GloSensor ctrl – Natriuretic polypeptide receptor (hNpr1) antagonism - Counterscreen GloSensor control cell line; shares compounds with hNpr1 antagonist; AID 1347051, 2019; 69% of 1,400 active; Potency, µM (top dose mostly 57.6 µM), without a hit: top-dose activity change, negative = inhibition, hits mostly inhibitors; HEK293 GloSensor cGMP, SNP-stimulated, luminescence; calls by dose curve; also: % is scaled to controls: 0 for no effect and ±100 for the full control effect; nearly all actives have a fitted effect of over 70% in size
An asterisk follows results filed as active; i = inactive; ? = inconclusive; . = not tested or not shown; [ ] = dose if it differs, or a comment. Unless noted, calls follow the shape of the dose curve; as a rule, active = well fitted curve in the direction sought with a large enough effect; inconclusive = small, poorly fitted or top-dose-only effect, or another doubt; inactive = no such curve, though single readings can be large; an effect the other way counts as inactive or inconclusive. Potency is read from the fitted curve at half-maximal effect.

SMILES | 3T3 cytotox | Luciferase inh | SNCA expr inh | HEK293 tox | HEK293 viab | hNpr1 antagonist | NPR1 antag cnf | NPR2 antag | FLuc counter | GloSensor ctrl
COCC1CN(C2CCC2)CC12CCN(C(=O)NCCc1ccccc1)CC2 (configuration not stated) | ? | i | -8.1% | ? | -25.6% | -23.3% | -13.3% | -15.4% | 3.7% | -11.4%
O=C1COc2ccc(-c3ccc4c(c3)OCO4)nc2CN1Cc1ccc(F)cc1 | ? | i | -4.8%[87.6 µM] | 56.2µM* | -8.5%[87.6 µM] | ? | ? | 35.3µM* | 5.7%[86.2 µM] | ?
COc1ccc(C2Cn3nnc(C(=O)N4CCN(C(=O)c5c(F)cccc5F)CC4)c3CO2)cc1 (configuration not stated) | ? | i | -21.9% | ? | -9.0% | -2.4% | . | . | . | .
COc1ccc(CNC(=O)c2cc3n(n2)CC(c2ccc(Cl)cc2)OC3)cc1 (configuration not stated) | ? | i | -19.0% | 31.6µM* | 10.3% | 22.4µM* | 27.3µM* | 21.7µM* | -6.2% | 21.7µM*
CC(C)c1ccc(CC(=O)N2CCCc3ncc(C(=O)N4CCCC[C@@H]4c4ccccc4)cc32)cc1 | ? | i | -6.0% | ? | -19.3% | -21.6% | . | . | . | .
Cc1ccc(C2Cn3nnc(-c4nc(C5CCCCC5)no4)c3CO2)c(C)c1 (configuration not stated) | -30.0% | i | -25.2% | ? | -17.3% | ? | 13.7µM* | 13.7µM* | -0.6% | 0.9%
Cc1cc(C(=O)N2CCC3(CC2)CC(N(Cc2ccc(F)cc2)C2CC2)CCO3)n(C)n1 (configuration not stated) | ? | i | -28.4% | ? | -8.9% | ? | 27.3µM* | ? | 0.2% | 27.3µM*
Cc1cnc(C(=O)N2CCOc3ccc(CCC(N)=O)cc3C2)cn1 | -8.6% | i | ? | i | 10.5%[12.5 µM] | 4.3% | . | . | . | .
Cc1ccc(CN[C@@H]2CO[C@H](CNS(=O)(=O)c3ccc(C)cc3)[C@H]2O)cc1 | ? | i | 2.4%[87.6 µM] | ? | 7.0%[87.6 µM] | -2.3%[70.6 µM] | . | . | . | .
Cc1ccc(CNC(=O)c2ccc3c(c2)CN(Cc2cncs2)CCO3)cc1 | -9.5% | i | -14.5% | ? | 6.2% | -11.4% | . | . | . | .
O=C(CN1CCOC1=O)N1CCC2(CCC(=O)N(CCCn3ccnc3)C2)CC1 | -12.7% | i | 4.4% | -14.7% | 4.5% | 0.2% | . | . | . | .
COCCNc1cc2c(cn1)CN(Cc1ccccc1)CCN2 | ? | ? | 21.5%[87.6 µM] | ? | -22.3%[87.6 µM] | -2.7%[70.6 µM] | . | . | . | .
O=C1COCC2(CN1)CN(c1ccc(Oc3ccccc3)cc1)C2 | ? | i | 7.0%[87.6 µM] | ? | -8.0%[87.6 µM] | 7.08µM* | 11.1µM* | 9.94µM* | -4.3%[86.2 µM] | 9.94µM*
COC(=O)c1cccc(NC(=S)N[C@H]2CO[C@H]3[C@@H]2OC[C@@H]3n2cc(-c3ccccc3)nn2)c1 | ? | i | -12.7% | ? | -16.5% | 11.2µM* | 12.2µM* | 17.2µM* | -6.9% | 12.2µM*
CC(C)OC(=O)N1CCC(COc2ccc3c(cnn3CC[S+](C)(=O)[O-])c2)CC1 | ? | i | ? | ? | -23.0%[87.6 µM] | 15.8µM* | 15.7µM* | 22.2µM* | -12.2%[86.2 µM] | 14µM*
COc1ccc(N2CCN(CCCNC(=O)c3nnc(Cc4ccc(F)cc4)o3)CC2)cc1 | . | . | -24.4% | . | -2.3% | . | . | . | . | .
c1ccc(CCCN[C@H]2CO[C@H]3[C@@H]2OC[C@@H]3n2cc(-c3ccccc3)nn2)cc1 | ? | i | -0.9%[87.6 µM] | ? | ? | 10µM* | 15.7µM* | 19.8µM* | 0.4%[86.2 µM] | 15.7µM*
COc1ccccc1Nc1ccnc(N2CCC(N[S+](=O)([O-])c3c(C)noc3C)CC2)n1 | ? | . | -1.5% | ? | -2.2%[12.5 µM] | . | . | . | . | .
CCn1c2c(c(=O)n1Cc1ccccc1)CCN(C(=O)c1ccc(Oc3ccccc3)cc1)C2 | ? | i | -20.2% | ? | -7.7% | 11.2µM* | 24.3µM* | 21.7µM* | 0.2% | 19.3µM*
Cc1ccccc1N1CCN(C(=O)c2cc3n(n2)CC(c2ccc(Cl)cc2)OC3)CC1 (configuration not stated) | ? | i | ? | ? | -11.0% | ? | . | . | . | .
O=C(C[C@@H]1CCNC[C@@H]1Cc1cc(CC2CCCCC2)on1)NCc1ccccc1 | 31.6µM* | i | ? | ? | -2.8%[87.6 µM] | 14.1µM* | 19.8µM* | 28µM* | 5.2%[86.2 µM] | 17.7µM*
